The source of these data is PubChem BioAssay.

A number with no mark means an inactive call.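 How the source made its calls, unless noted: active means compound whose remaining NAD level is above about 45 nM (limit read from the data); inactive means the rest.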

For test [1], the target named is NAD(+) hydrolase SARM1 (Homo sapiens) (UniProt Q6SZW1). Nature of the test: blocking NAD cleavage by SARM1 SAM-TIR – cell lysate, NAD-Glo luminescence (AID 1508614).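 Further: higher remaining NAD means stronger inhibition of SARM1 NADase.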 The following applies: SAM-TIR HEK293T lysate NADase, at 1 µM, hits give high values.
Test [2] concerns the target Mitogen-activated protein kinase 7 (Homo sapiens) (UniProt Q13164). Nature of the test: Gal4-ERK5 driven luciferase induction – cell-based, HTS, primary screen (AID 1508626;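 active means luciferase signal above three times the same-plate solvent-only control wells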;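 further: luciferase driven by Gal4-ERK5 fusion binding five Gal4 sites before minimal TATA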). The following applies: HeLa Gal4-ERK5 transactivation, 18 h, at 5 µM, hits give high values.

Sequence of NAD(+) hydrolase SARM1 (Homo sapiens) (Q6SZW1 whole entry, looked up, the tested form may be a part): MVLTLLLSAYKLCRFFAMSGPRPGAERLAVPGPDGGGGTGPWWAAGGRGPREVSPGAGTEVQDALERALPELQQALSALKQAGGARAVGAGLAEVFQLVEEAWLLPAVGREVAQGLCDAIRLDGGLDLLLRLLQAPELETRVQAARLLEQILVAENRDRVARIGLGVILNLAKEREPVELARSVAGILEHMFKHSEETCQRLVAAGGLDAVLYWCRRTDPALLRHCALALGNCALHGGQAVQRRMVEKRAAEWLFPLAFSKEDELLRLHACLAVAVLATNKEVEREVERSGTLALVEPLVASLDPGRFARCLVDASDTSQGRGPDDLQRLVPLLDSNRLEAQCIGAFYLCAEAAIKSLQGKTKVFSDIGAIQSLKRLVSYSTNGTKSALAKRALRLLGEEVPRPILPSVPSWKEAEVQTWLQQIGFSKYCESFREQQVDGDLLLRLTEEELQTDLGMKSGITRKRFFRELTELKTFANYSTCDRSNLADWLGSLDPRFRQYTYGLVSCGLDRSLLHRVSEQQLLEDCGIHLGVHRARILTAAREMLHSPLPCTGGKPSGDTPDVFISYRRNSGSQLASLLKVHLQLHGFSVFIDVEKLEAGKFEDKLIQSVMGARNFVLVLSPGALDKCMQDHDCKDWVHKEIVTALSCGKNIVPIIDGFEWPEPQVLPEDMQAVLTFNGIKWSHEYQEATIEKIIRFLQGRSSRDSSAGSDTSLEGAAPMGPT
Sequence of Mitogen-activated protein kinase 7 (Homo sapiens) (Q13164 whole entry, looked up, the tested form may be a part): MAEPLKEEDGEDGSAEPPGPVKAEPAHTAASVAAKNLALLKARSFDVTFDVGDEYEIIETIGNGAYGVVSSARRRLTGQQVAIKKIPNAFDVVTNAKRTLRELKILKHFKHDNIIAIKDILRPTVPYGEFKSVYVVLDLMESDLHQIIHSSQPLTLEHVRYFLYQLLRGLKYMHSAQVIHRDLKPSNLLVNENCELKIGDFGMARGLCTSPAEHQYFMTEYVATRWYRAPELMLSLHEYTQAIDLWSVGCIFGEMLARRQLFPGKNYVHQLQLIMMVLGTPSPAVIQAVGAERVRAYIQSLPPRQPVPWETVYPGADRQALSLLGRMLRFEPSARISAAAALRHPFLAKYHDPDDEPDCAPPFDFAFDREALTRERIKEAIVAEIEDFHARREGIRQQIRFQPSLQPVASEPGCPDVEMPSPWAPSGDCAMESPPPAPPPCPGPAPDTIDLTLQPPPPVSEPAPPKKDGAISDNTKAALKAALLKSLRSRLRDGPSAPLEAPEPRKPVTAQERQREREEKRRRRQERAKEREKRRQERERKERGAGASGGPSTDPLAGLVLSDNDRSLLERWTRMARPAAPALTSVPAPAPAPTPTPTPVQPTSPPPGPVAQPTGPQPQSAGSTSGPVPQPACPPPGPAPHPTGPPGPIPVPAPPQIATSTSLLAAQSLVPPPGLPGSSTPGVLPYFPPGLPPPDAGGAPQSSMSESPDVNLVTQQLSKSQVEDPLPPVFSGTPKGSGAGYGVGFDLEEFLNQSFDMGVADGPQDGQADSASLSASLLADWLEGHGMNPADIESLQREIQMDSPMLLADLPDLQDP

For the molecule `NC(=O)N/N=C/c1ccc([N+](=O)[O-])o1`, the remaining NAD in test [1] was 10 nM. The luciferase signal in test [2] was 36 AU.
The matching figures for `CCN(CC)CCOC(=O)C(c1ccccc1)C1CCCCC1` (configuration not stated): 10 nM and 52 AU.
`CC(=O)Nc1c(I)cc(I)c(C(=O)O)c1I`: in test [1], the remaining NAD was 10 nM. Besides, the luciferase signal in test [2] was 40 AU.
For `CCn1cc(C(=O)O)c(=O)c2cnc(N3CCCC3)nc21` the same measures were 10 nM and 80 AU.
The matching figures for `CCN(CC)CCNc1ccc(CO)c2sc3ccccc3c(=O)c12`: 10 nM and 36 AU.
As to `CC1=C(C(=O)O)N2C(=O)[C@@H](NC(=O)[C@H](N)c3ccc(O)cc3)[C@H]2SC1`, the remaining NAD in test [1] was 10 nM. Also, the luciferase signal in test [2] is 108 AU.
Take `CCOC(=O)OC(C)OC(=O)[C@@H]1N2C(=O)[C@@H](NC(=O)[C@H](N)c3ccccc3)[C@H]2SC1(C)C` (some centres not stated): in test [1], the remaining NAD is 10 nM. Besides, the luciferase signal in test [2] was 76 AU.
The matching figures for `Cc1cc(=O)n(-c2ccccc2)n1C`: 10 nM and 116 AU.
The matching figures for `CCN(CCCCOC(=O)c1ccc(OC)c(OC)c1)C(C)Cc1ccc(OC)cc1` (configuration not stated): 10 nM and 52 AU.
On to `CCN(CC)CCOC(=O)C(Cc1cccc2ccccc12)CC1CCCO1` (configuration not stated), for which the remaining NAD in test [1] is 10 nM. Moreover, in test [2], the luciferase signal was 36 AU.
The matching figures for `CN1CCOC(c2ccccc2)c2ccccc2C1` (configuration not stated): 10 nM and 120 AU.
The matching figures for `C=CCSCC1Nc2cc(Cl)c(S(N)(=O)=O)cc2S(=O)(=O)N1` (configuration not stated): 10 nM and 40 AU.
For `CCC(Cc1c(I)cc(I)c(N)c1I)C(=O)O` (configuration not stated) the same measures were 10 nM and 56 AU.
On to `NC(=O)c1ccccc1O`, for which the remaining NAD in test [1] is 10 nM. Besides, in test [2], the luciferase signal is 56 AU.
For `CCCCc1nc(Cl)c(CO)n1Cc1ccc(-c2ccccc2-c2nn[nH]n2)cc1` the same measures were 10 nM and 44 AU.
With `CN(C)c1ccc2nc3ccc(=[N+](C)C)cc-3sc2c1`, the remaining NAD in test [1] is 10 nM. In addition, in test [2], the luciferase signal was 80 AU.
The matching figures for `Nc1ncnc2nc[nH]c12`: 10 nM and 72 AU.
For `OCC(O)CN1CCN(c2ccccc2)CC1` (configuration not stated) the same measures were 10 nM and 48 AU.
The matching figures for `O=C(O)c1ccccc1O`: 10 nM and 24 AU.
Turning to `CCN(CC)CCNC(=O)c1cc(Br)c(N)cc1OC`, the remaining NAD in test [1] is 10 nM. Moreover, in test [2], the luciferase signal is 60 AU.
For `CC(=O)Oc1cccc2c1C(=O)c1c(OC(C)=O)cc(C(=O)O)cc1C2=O` the same measures were 10 nM and 44 AU.
In the case of `Cc1c(Nc2ncccc2C(=O)O)cccc1C(F)(F)F`, the remaining NAD in test [1] was 10 nM. Also, in test [2], the luciferase signal was 44 AU.
For `Oc1cccc(O)c1`, the remaining NAD in test [1] is 10 nM. In addition, the luciferase signal in test [2] was 20 AU.
Turning to `OC[C@H]1O[C@@H](O[C@@H]2[C@@H](CO)O[C@](O)(CO)[C@H]2O)[C@H](O)[C@@H](O)[C@H]1O`, in test [1], the remaining NAD is 10 nM. The luciferase signal in test [2] is 16 AU.
For `CCCCCCCCNC(C)C(O)c1ccc(SC(C)C)cc1` (configuration not stated) the same measures were 10 nM and 60 AU.
As for `O=C1OC(c2ccc(O)cc2)(c2ccc(O)cc2)c2ccccc21`, the remaining NAD in test [1] is 10 nM. Moreover, in test [2], the luciferase signal was 84 AU.
On to `O=C(O)c1cc(O)c(O)c(O)c1`, for which the remaining NAD in test [1] was 10 nM. For the same molecule, the luciferase signal in test [2] was 100 AU.
For `CCCCOc1ccc(CC(=O)NO)cc1` the same measures were 10 nM and 44 AU.
The matching figures for `COc1ccc(C2C(=O)c3ccccc3C2=O)cc1`: 10 nM and 172 AU.
The matching figures for `Cc1c(NC(=O)c2cccnc2)c(=O)n(-c2ccccc2)n1C`: 10 nM and 56 AU.
Take `Nc1ccc(S(=O)(=O)Nc2ccccn2)cc1`: the remaining NAD in test [1] was 10 nM. Besides, the luciferase signal in test [2] is 64 AU.
For `C/C=C(/C(=C/C)c1ccc(O)cc1)c1ccc(O)cc1` the same measures were 10 nM and 72 AU.
Consider `CCN(CC)C(=O)c1cccc(C)c1`, for which the remaining NAD in test [1] was 10 nM. For the same molecule, in test [2], the luciferase signal is 68 AU.
The matching figures for `CC(=O)OCC(COC(C)=O)OC(C)=O`: 10 nM and 8 AU.
For `Cc1cc(-c2ccccc2)nnc1NCCN1CCOCC1` the same measures were 10 nM and 48 AU.
As for `NC(=O)NC1NC(=O)NC1=O` (configuration not stated), the remaining NAD in test [1] was 10 nM. Further, the luciferase signal in test [2] was 72 AU.
